Pf growth 48h = P. falciparum growth inhibition at 48 hours (one generation); P. falciparum luciferase growth in erythrocytes, 48 h; Potency, µM (series often up to 28.7 µM), without a hit: top-dose activity change, negative = inhibition, most hits filed as inhibitors; 5.9% of 310,000 active; further: potency means the concentration at half of the fitted maximal effect; on the % scale 0 is the no-effect control and ±100 the full control effect
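Luminescence readout; reporter = integrated firefly luciferase in P. falciparum. RBC culture at 2% hematocrit, 0.1% parasitemia final, 37 C/5% CO2; decreased signal taken as growth inhibition.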
Lassa entry inh = blocks Lassa virus binding to or entry into cells. Lassa virus pseudotype entry inhibition, cell reporter. 1.2% of 300,000 active. AID 540256. Potency, µM (doses to about 37.9 µM), for the others: at the highest dose activity change, negative = inhibition, hits mostly inhibitors; calls by dose curve; tested in HEK293 cells; further: potency means the concentration at half of the fitted maximal effect; on the % scale 0 is the no-effect control and ±100 the full control effect; nearly all actives have a fitted effect of over 50% in size
CHX counter = counter-screen hit for Shiga toxin inhibitors, cycloheximide; AID 2314; max response, %; cell reporter, cycloheximide protein synthesis inhibition counterscreen; 12% of 300,000 active; in the data active means max response mostly above about 13%, no sharp cut-off; inactive means mostly below about 14%; further: read at 38.3 µM for the half of the compounds with a filed dose; 0% is about no effect
MARV entry inh = blocks Marburg virus binding to or entry into cells. Marburg virus pseudotyped entry inhibition, cell reporter. Potency, µM (doses to about 37.8 µM), without a hit: at the highest dose activity change, negative = inhibition, most hits filed as inhibitors. 1.8% of 300,000 active; calls by dose curve; tested in HEK293 cells; further: potency means the concentration at half of the fitted maximal effect; on the % scale 0 is the no-effect control and ±100 the full control effect
Shiga inhibitor = blocks Shiga toxin action in Vero cells; Vero cells, Shiga toxin protein synthesis inhibition reporter; inhibition, % at 38.7 µM; 9.2% of 290,000 active; AID 2315; in the data active means inhibition mostly above about 28%, no sharp cut-off; inactive means mostly below about 43%; further: 0% is about no effect
Pf growth 96h = inhibits malaria parasite growth, 96 h; P. falciparum luciferase reporter growth, 96 h; AID 504834; Potency, µM (series often up to 28.7 µM), for inactives: at the highest dose activity change, negative = inhibition, usual class: inhibitors; 6.9% of 320,000 active; further: potency means the concentration at half of the fitted maximal effect; on the % scale 0 is the no-effect control and ±100 the full control effect
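Compounds incubated with erythrocytes infected by luciferase-expressing P. falciparum (2% hematocrit, 0.05% parasitemia final) for 96 hours, 37 C in 5% CO2. Growth inhibition scored as decreased luciferase luminescence.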
Active calls of the source: *; ? = inconclusive; . = not tested or not shown; + = active, no number; ! = a repeat was not active; [ ] = remark or other dose. Rows were chosen to be rich in hits. Some 19% of all compounds tested hit in one or more screens of this group. Unless noted, the call rests on the fitted dose curve; in most records, active means well fitted inhibition curve with a large enough effect; inconclusive means small, poorly fitted or top-dose-only effect, or another doubt; inactive means no such curve, though single readings can be large or run the other way.

SMILES	Pf growth 48h	Lassa entry inh	CHX counter	MARV entry inh	Shiga inhibitor	Pf growth 96h
Cc1ccc[n+](CC(=O)Nc2ccc(C)c(C)c2)c1	-11%	.	-2	.	-10	?
CC(C)c1ccc(C(=O)NC(=S)NCc2cccnc2)cc1	10%	-21%	16*	-19%	+	-29%
Cc1noc(C)c1COC(=O)c1cccc(S(=O)(=O)N2CCCCCC2)c1	?	?	1	8.9µM*	-4	22%
CCCCc1ccc(S(=O)(=O)Nc2ccc(C)c(NS(C)(=O)=O)c2)cc1	23%	-4%	-1	12%	-6	3%
O=c1cc(N2CCCCC2)c(-c2ccccc2)nn1Cc1c(Cl)cccc1Cl	?	13µM*	-2	?	-9	10µM*
COC(C[C@H](O)[C@H](C)[C@@H](O)COCc1ccccc1)OC	50%	.	-3	.	-4	17%
CC1(C)Cc2nc3sc4c(=O)n(CC(=O)NCc5ccccc5)cnc4c3cc2CO1	29%	-16%	5	-16%	15	0%
COc1ccc(C2/C=C\CN(C(=O)C3CC3)C(Cc3ccccc3)C(=O)N2Cc2ccc(F)cc2)cc1 (stereo not given)	.	.	15	.	-7	.
C=CC1CN2CCC1CC2C(OC(C)=O)c1ccnc2ccc(OC)cc12 (stereo not given)	0.37µM*	4%	-2	-22%	-16	0.29µM*
O=c1oc2ccccc2nc1/C=C(O)/C=C/c1ccc(F)cc1	-8%	9%	44*	10%	85*	?
CCCCC(c1nnnn1CC1CCCO1)N1CCN(c2cccc(C)c2C)CC1 (stereo not given)	13µM*	?	2	?	-4	.
OCC#CCSc1nnc(-c2ccccc2Br)o1	60%	-5%	27*	13%	38	?
CCCCC1CCC(c2nc(-c3ccccn3)no2)CC1 (stereo not given)	66%	-30%	56*	?	178*	?
CCc1nnc(NC(=O)c2cccc(S(=O)(=O)N3CCN(c4ccccc4)CC3)c2)s1	.	-16%	0	?	15	10µM*
COc1cc(NC(=O)c2onc(C)c2Cl)c(OC)cc1Cl	-4%	.	-1	.	-1	-24%
COc1ccc(OC)c2[nH]c(C(=O)N3CCC(C(=O)O)CC3)cc12	14%	.	-2	.	-3	15%
CCc1cc2c(=O)c(-c3cnn(-c4ccccc4)c3)c(C(F)(F)F)oc2c(CN(C)C)c1O	6.6µM*	14%	-2	16%	-9	.
O=C(NCCc1ccccc1)c1cccc(S(=O)(=O)NCc2ccccc2)c1	-9%	?	.	1%	.	-1%
O=C(CSc1nnc(CNC(=O)c2ccco2)o1)Nc1ccccc1C(F)(F)F	11%	.	3	.	9	-1%
COc1ccc(-n2c(/C=C/c3ccccc3F)nc3cc(OC)c(OC)cc3c2=O)cc1Cl	.	20%[46.1 µM]	.	.	.	.
Cc1ccc(C)c(OCCC(=O)OCc2csc(CC(=O)Nc3ccccc3C)n2)c1	12µM*	1%	.	12%	.	?
CC(C)N(Cc1ccccc1)C(=S)Nc1cccnc1	?	15%	-5	-3%[46.1 µM]	-2	7.4µM*
Cc1ccc(-n2nc(C)c(NC(=O)CCl)c2C)cc1C	4.1µM*	11µM*	33*	?	101*	-1%
CCC(C)NC(=O)CSc1nc2ccsc2c(=O)n1-c1ccc(OC)cc1 (stereo not given)	-20%	-7%	1	2%	-17	12µM*
COC(=O)C1=C(c2ccc(F)cc2F)C[C@@H]2CC[C@H]1N2C(=O)NCCOc1ccccc1Cl	?	.	.	.	.	10µM*
SMILES	Pf growth 48h	Lassa entry inh	CHX counter	MARV entry inh	Shiga inhibitor	Pf growth 96h
COc1ccc(Nc2nnc(C)c(=O)[nH]2)c(OC)c1	-7%	-3%[46.1 µM]	-1	-19%[46.1 µM]	-9	27%
Cc1cc(C(C)(C)C)cc(C)c1Cn1c2[n+](c3ccc(C(F)(F)F)cc31)CCCCC2	3.3µM*	13µM*	-5	?	-6	?
CCN1CCN(S(=O)(=O)c2ccc(Cl)c(C(=O)Nc3ccc(C(=O)N(CC)CC)cc3)c2)CC1	?	.	-2	.	-2	?
COc1ccc2nc(NC(=O)CN(c3ccc(C)cc3)S(=O)(=O)c3c(C)nn(C)c3C)sc2c1	12µM*	?	13	?	11	2.6µM*
O=C(CSc1nc2ccccc2o1)Nc1ccc(N2CCOCC2)cc1	236%	62%[14.3 µM]	47*	24%	62*	32%
COc1ccc(S(=O)(=O)N2CCCCCC2)cc1C(=O)OCc1c(C)noc1C	?	?	-8	-14%	-6	?
CCC(C)NC(=O)CSc1c2c(nc3cc(Cl)ccc13)CCCC2 (stereo not given)	.	?	.	-6%[46.1 µM]	.	.
CCn1c(-c2nonc2N)nc2cnc(Oc3cccc(NC(=O)c4ccc(OCCN5CCOCC5)cc4)c3)cc21	.	20µM*	.	.	.	.
CC1(C)CC(=O)c2cc(OCC(=O)N3CCCCCC3)ccc2O1	?	-9%	57*	?	80*	13µM*
C=CCn1cc(-c2cccc(Cl)c2)cc(C#N)c1=O	.	13%	-4	4%	-9	-5%
COc1ccc(/C=N/NC(=O)c2cccnc2)c2ccccc12	-5%	?	-2	4%[46.1 µM]	-6	30%
c1ccc(Nc2ccccn2)nc1	3%	.	11	.	-1	24%
O=C(O)c1sc2ncccc2c1OCc1ccccc1	-11%	2%[46.1 µM]	-1	10%[46.1 µM]	-15	10%
Cc1cc(/C=C2\SC(N)=NC2=O)c(C)n1-c1ccc(F)cc1	?	1%	20*	-30%[46.1 µM]	16	?
Cc1cc(C)c2nc(Nc3nc(-c4ccccc4)cc(=O)[nH]3)nc(C)c2c1	1.7µM*	.	10	.	-2	3.7µM*
c1ccc(C(NCc2cccnc2)(c2ccccc2)c2ccccc2)cc1	.	8.2µM*	-2	0%	5	.
Cc1ccc(-c2nc(C#N)c(N3CCC(C)CC3)o2)cc1	17%	.	17*	.	65	0%
COc1ccc(C(=O)NC(=S)NCc2cccnc2)cc1Br	-25%	.	1	.	-11	16%
Cc1ccnc(NC(=O)c2cccc(S(=O)(=O)N3CCCC3)c2)c1	48%	.	25*	.	22	41%
O=C1c2ccccc2C(=O)N1Cc1nc2ccccc2c(=O)n1-c1cccnc1	-5%	9%	1	?	-3	28%
COc1ccc(Cn2nnc(C(=O)Nc3ccc(F)cc3)c2N)cc1	16%	-4%	-4	6%	71	1.9µM*
COc1ccccc1C1NC(=O)NC(C)=C1C(=O)OC1CCC(C)CC1 (stereo not given)	14%	.	-3	.	6	49%
COc1ccc(C(=O)Nc2cccc(OC(=O)c3ccc(C)c(C)c3)c2)cc1	4%	?	24*	?	43*	246%
COc1ccc(C(=O)N/N=C(\C)CC(=O)Nc2ccc3ccccc3c2)c(OC)c1	?	13%	13*	-2%	15	?
CC(C)C(=O)Nc1nnc(CSCc2ccccc2F)s1	.	9%	13	28%	37	-3%
COCCOC(=O)C1=C(C)NC(C)=C(C(=O)OC(C)C)C1c1cccc([N+](=O)[O-])c1 (stereo not given)	9.3µM*	?	-3	5.6µM*!	-11	6.6µM*!
CC1CCC(NC(=O)c2cccc(S(=O)(=O)N3CCN(c4ccccc4)CC3)c2)CC1 (stereo not given)	?	-15%	.	1%[46.1 µM]	.	9%
Cc1cccc2sc(NC(=O)CCNC(=O)c3ccco3)nc12	?	2%	.	2%[46.1 µM]	.	-8%
COc1cc(NC(=O)CSc2nncn2C)c(C)cc1[N+](=O)[O-]	7%	0%	10	11%[46.1 µM]	17	1%

From PubChem BioAssay
